# Results published in a collection of fitness landscapes (doi:10.1126/science.1257360).
# Over roughly 140,000 sequences, “enrichment ratio after two sorts for PhoP signalling” has its median near 0; the highest 2% begin near 11. The full list was thinned out, with the highest values kept by preference.
# B1: PhoQ; a variant is named by its letters at X, in order, P23837 (parent)
# chain: MKKLLRLFFPLSLRVRFLLATAAVVLVLSLAYGMVALIGYSVSFDKTTFRLLRGESNLFYTLAKWENNKLHVELPENIDKQSPTMTLIYDENGQLLWAQRDVPWLMKMIQPDWLKSNGFHEIEADVNDTSLLLSGDHSIQQQLQEVREDDDDAEMTHSVAVNVYPATSRMPKLTIVVVDTIPVELKSSYMVWSWFIYVLSANLLLVIPLLWVAAWWSLRPIEALAKEVRELEEHNRELLNPATTRELTSLVRNLNRLLKSERERYDKYRTTLTDLTHSLKTPLXXLQXXLRSLRSEKMSVSDAEPVMLEQISRISQQIGYYLHRASMRGGTLLSRELHPVAPLLDNLTSALNKVYQRKGVNISLDISPEISFVGEQNDFVEVMGNVLDNACKYCLEFVEISARQTDEHLYIVVEDDGPGIPLSKREVIFDRGQRVDTLRPGQGVGLAVAREITEQYEGKIVAGESMLGGARMEVIFGRQHSAPKDE
# Variants of: B1
# Assay: enrichment ratio after two sorts for PhoP signalling (ratio (wild type AVST 3.29)); higher = more functional
# Settings: with PhoP (E. coli)
row,Variant,enrichment ratio
1,ERYW,≤ 0.25
2,TEFV,8.47
3,FYGK,≤ 0.25
4,FRYA,≤ 0.25
5,WKER,≤ 0.25
6,FREH,≤ 0.25
7,EDQF,≤ 0.25
8,PKWA,≤ 0.25
9,MNPT,≤ 0.25
10,WRCA,≤ 0.25
11,GWPN,≤ 0.25
12,AETM,≤ 0.25
13,AEHF,≤ 0.25
14,AESF,14.8
15,AERM,≤ 0.25
16,AETF,9.37
17,AETS,20.8
18,AESK,≤ 0.25
19,AEVM,46.8
20,AETE,8.78
21,AETV,22.9
22,AEDV,≤ 0.25
23,AEGM,≤ 0.25
24,RWWL,≤ 0.25

row,Variant,enrichment ratio
1,RSVA,≤ 0.25
2,ECQN,≤ 0.25
3,VEAF,≤ 0.25
4,AEKS,≤ 0.25
5,AETW,11.3
6,AERL,≤ 0.25
7,AEEL,≤ 0.25
8,AEQC,16
9,AQQC,≤ 0.25
10,AEPC,≤ 0.25
11,AETQ,≤ 0.25
12,AESC,32.1
13,AEVL,17.5
14,AEFW,≤ 0.25
15,AKQC,≤ 0.25
16,YVCN,≤ 0.25
17,DGHV,≤ 0.25
18,VIEF,≤ 0.25
19,WKPN,≤ 0.25
20,EKAV,≤ 0.25
21,SRPM,≤ 0.25
22,STCS,10.8
23,STCA,7.48
24,STCI,12.3

row,Variant,enrichment ratio
1,SRCK,≤ 0.25
2,SPPM,≤ 0.25
3,STCK,12.3
4,STHE,≤ 0.25
5,STPM,15.9
6,YTCE,≤ 0.25
7,YTCK,≤ 0.25
8,STCE,13.1
9,TPLS,≤ 0.25
10,QDRE,≤ 0.25
11,ICDP,≤ 0.25
12,QAMT,≤ 0.25
13,QYWL,≤ 0.25
14,FCIR,≤ 0.25
15,RNQK,≤ 0.25
16,LNAP,≤ 0.25
17,THWI,≤ 0.25
18,YKPH,≤ 0.25
19,VKLF,≤ 0.25
20,AGWK,≤ 0.25
21,GMCH,16.1
22,TEMH,134
23,GNCH,3.45
24,HECH,12.7

row,Variant,enrichment ratio
1,HRMH,≤ 0.25
2,TCCH,7.95
3,HECF,≤ 0.25
4,VFCH,≤ 0.25
5,GMMH,≤ 0.25
6,HECI,6.73
7,NRMH,≤ 0.25
8,VECH,24.1
9,GFPY,≤ 0.25
10,DYYD,≤ 0.25
11,EPTC,≤ 0.25
12,QQYH,≤ 0.25
13,QHTA,≤ 0.25
14,ETDE,≤ 0.25
15,YWCH,≤ 0.25
16,DMCH,≤ 0.25
17,HVCH,≤ 0.25
18,TECH,27.7
19,NECH,18
20,HPCH,≤ 0.25
21,MECH,56.6
22,QECH,≤ 0.25
23,MFCH,≤ 0.25
24,FIVW,≤ 0.25

row,Variant,enrichment ratio
1,MRRQ,≤ 0.25
2,KFHY,≤ 0.25
3,FGDH,≤ 0.25
4,EQSM,≤ 0.25
5,YMLV,0.756
6,NWGV,≤ 0.25
7,AFIT,≤ 0.25
8,IIPL,≤ 0.25
9,GIWM,≤ 0.25
10,GIAH,22.5
11,GNAH,≤ 0.25
12,GITM,10.3
13,GNMM,0.333
14,GNGW,≤ 0.25
15,GIGW,16
16,GIGM,36.1
17,GIHW,≤ 0.25
18,GIMM,17.3
19,GITH,≤ 0.25
20,GIYM,≤ 0.25
21,RCKT,≤ 0.25
22,KSCR,≤ 0.25
23,YPKK,≤ 0.25
24,TDMP,≤ 0.25

row,Variant,enrichment ratio
1,PKYN,≤ 0.25
2,IVYH,≤ 0.25
3,QMPA,≤ 0.25
4,LKRS,≤ 0.25
5,KQPM,≤ 0.25
6,RNQP,≤ 0.25
7,WSPR,≤ 0.25
8,NEWG,≤ 0.25
9,IPQP,≤ 0.25
10,MNPP,≤ 0.25
11,CSHW,≤ 0.25
12,PKLP,0.31
13,FDCK,≤ 0.25
14,KLPV,≤ 0.25
15,GISR,≤ 0.25
16,GITF,18.4
17,GILT,3.61
18,GNTF,≤ 0.25
19,GIGG,≤ 0.25
20,GIMQ,11.4
21,GIGQ,≤ 0.25
22,GISA,13
23,GNMT,≤ 0.25
24,GNSA,2.7

row,Variant,enrichment ratio
1,GIHF,≤ 0.25
2,GIMT,12.6
3,WKTM,≤ 0.25
4,RKLH,≤ 0.25
5,GFLH,≤ 0.25
6,TNCW,≤ 0.25
7,LAHQ,≤ 0.25
8,MIEG,≤ 0.25
9,RYNY,≤ 0.25
10,GNAW,≤ 0.25
11,WIVV,≤ 0.25
12,GYLR,≤ 0.25
13,GITD,≤ 0.25
14,GILR,12.2
15,GNVV,5.22
16,GNLR,≤ 0.25
17,GTMC,≤ 0.25
18,GIMC,17.3
19,GNMC,≤ 0.25
20,GIVV,11.3
21,GIAW,21.6
22,MDVY,≤ 0.25
23,LSLS,≤ 0.25
24,IAET,≤ 0.25

row,Variant,enrichment ratio
1,ECYK,≤ 0.25
2,KLTV,≤ 0.25
3,LQYA,≤ 0.25
4,LGNN,≤ 0.25
5,QGIH,≤ 0.25
6,EKVT,≤ 0.25
7,YIEP,≤ 0.25
8,HLIK,≤ 0.25
9,GITG,2.48
10,GITI,5.68
11,GITK,16
12,GIAG,15.6
13,GILG,12.3
14,GNAG,0.269
15,GNLG,5.07
16,GNSS,5.64
17,GNTK,≤ 0.25
18,GISK,4.87
19,GIMG,8.1
20,GISS,13.5
21,RNAN,≤ 0.25
22,KNTS,≤ 0.25
23,TMDQ,≤ 0.25
24,AWAD,≤ 0.25

row,Variant,enrichment ratio
1,RVNY,≤ 0.25
2,YHMP,≤ 0.25
3,AFVI,≤ 0.25
4,SYPA,≤ 0.25
5,GISF,8.06
6,GNSM,10.6
7,GIAT,≤ 0.25
8,GIYI,0.548
9,GILQ,17.5
10,GNLQ,5.83
11,GIWI,≤ 0.25
12,GISM,18.4
13,GIAS,14.2
14,GILA,11.3
15,GITA,7.39
16,GNAS,4.84
17,EYAS,≤ 0.25
18,LGCH,≤ 0.25
19,TLYV,0.293
20,LEIN,≤ 0.25
21,EYMV,≤ 0.25
22,RHQP,≤ 0.25
23,GICE,6.08
24,GIME,13.3

row,Variant,enrichment ratio
1,GNME,≤ 0.25
2,DICD,≤ 0.25
3,EHLY,≤ 0.25
4,FVVK,≤ 0.25
5,ASQM,2.47
6,VRSM,≤ 0.25
7,ASSF,11.3
8,ASSM,19.3
9,ASGR,≤ 0.25
10,KSSF,≤ 0.25
11,VGAL,0.829
12,GWCN,≤ 0.25
13,HEML,≤ 0.25
14,SWML,≤ 0.25
15,STML,13.4
16,SGML,17.4
17,KYML,≤ 0.25
18,SMML,14.5
19,SGEL,≤ 0.25
20,SYML,0.252
21,SNML,15.9
22,NMML,≤ 0.25
23,TIML,2.74
24,AVQL,≤ 0.25

row,Variant,enrichment ratio
1,YNMI,0.268
2,IVRK,≤ 0.25
3,TQMH,9.69
4,IKMM,≤ 0.25
5,WGHD,≤ 0.25
6,SQFI,≤ 0.25
7,RPFT,≤ 0.25
8,SRML,4.3
9,SPML,≤ 0.25
10,SAKL,≤ 0.25
11,SAML,16.5
12,SSML,23.6
13,SLML,7.15
14,IIML,≤ 0.25
15,SCML,11.2
16,SIML,6.65
17,HYKH,≤ 0.25
18,GCEP,≤ 0.25
19,RQGY,≤ 0.25
20,QLWN,≤ 0.25
21,IQNM,≤ 0.25
22,FFWN,≤ 0.25
23,QSQN,≤ 0.25
24,QTWI,3.53

row,Variant,enrichment ratio
1,QQNM,16.3
2,QQRM,≤ 0.25
3,FTWN,≤ 0.25
4,FVWN,≤ 0.25
5,QGWN,16.6
6,QSWN,21.4
7,QTWN,16.8
8,QVFE,≤ 0.25
9,EYFQ,≤ 0.25
10,FTGV,≤ 0.25
11,FFRA,≤ 0.25
12,LYHH,≤ 0.25
13,EIFG,≤ 0.25
14,QRWL,≤ 0.25
15,MAWL,12
16,QPWL,≤ 0.25
17,FPWN,≤ 0.25
18,KAWN,≤ 0.25
19,MAWI,8.24
20,QQWN,13.8
21,FCWL,≤ 0.25
22,MAWN,23.5
23,QSWL,11.6
24,TPWN,≤ 0.25

row,Variant,enrichment ratio
1,NAWN,≤ 0.25
2,YELN,2.61
3,KINA,≤ 0.25
4,IDLY,≤ 0.25
5,SGPA,≤ 0.25
6,TVIM,≤ 0.25
7,ALLC,1.19
8,SWSV,≤ 0.25
9,LKFM,≤ 0.25
10,FEFH,≤ 0.25
11,QQRL,≤ 0.25
12,QRWN,≤ 0.25
13,QIWN,27.2
14,QIYN,20.5
15,QVWL,1.05
16,QEYN,≤ 0.25
17,QQNL,14.9
18,QQWL,11.7
19,QQQL,≤ 0.25
20,QQEL,≤ 0.25
21,QPWN,≤ 0.25
22,QRYN,≤ 0.25
